From article PMC11006913

Experiments:
Test in all cases: PBM; 200 nM protein, PBS
Settings in all cases: dsDNA, one strand shown
HOXC9 [1] = molecular target: HOXC9 (Homo sapiens, UniProt P31274 178-260, K195R)
PRRX1 [2] = molecular target: PRRX1 (Homo sapiens, UniProt P54821 80-166, F113S)
HOXC9 [3] = molecular target: HOXC9 (Homo sapiens, UniProt P31274 178-260)
ALX1 [4] = molecular target: ALX1 (Homo sapiens, UniProt Q15699 118-204, L144V)
HOXC9 [5] = molecular target: HOXC9 (Homo sapiens, UniProt P31274 178-260, R193K)
Sequence of HOXC9 (Homo sapiens, UniProt P31274 178-260, R193K) (P31274 178-260 R193K): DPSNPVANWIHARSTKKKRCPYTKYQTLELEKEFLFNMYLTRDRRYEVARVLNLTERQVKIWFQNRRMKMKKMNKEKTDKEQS

ALX1 [6] = molecular target: ALX1 (Homo sapiens, UniProt Q15699 118-204, L144R)
Sequence of ALX1 (Homo sapiens, UniProt Q15699 118-204, L144R) (Q15699 118-204 L144R): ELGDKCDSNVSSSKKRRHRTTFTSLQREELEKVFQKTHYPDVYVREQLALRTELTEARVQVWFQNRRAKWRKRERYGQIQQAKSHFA

HOXC9 [7] = molecular target: HOXC9 (Homo sapiens, UniProt P31274 178-260, R222W)
Sequence of HOXC9 (Homo sapiens, UniProt P31274 178-260, R222W) (P31274 178-260 R222W): as the sequence (P31274 178-260 R193K) above, with K16R, R45W counted along it

ALX1 [8] = molecular target: ALX1 (Homo sapiens, UniProt Q15699 118-204)
Sequence of ALX1 (Homo sapiens, UniProt Q15699 118-204) (Q15699 118-204): as the sequence (Q15699 118-204 L144R) above, with R27L counted along it

PRRX1 [9] = molecular target: PRRX1 (Homo sapiens, UniProt P54821 80-166)
Sequence of PRRX1 (Homo sapiens, UniProt P54821 80-166) (P54821 80-166): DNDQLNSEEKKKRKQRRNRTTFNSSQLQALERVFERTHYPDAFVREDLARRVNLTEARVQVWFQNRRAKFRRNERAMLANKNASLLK

HOXA4 [10] = molecular target: HOXA4 (Homo sapiens, UniProt Q00056 201-287, W262R)
Sequence of HOXA4 (Homo sapiens, UniProt Q00056 201-287, W262R) (Q00056 201-287 W262R): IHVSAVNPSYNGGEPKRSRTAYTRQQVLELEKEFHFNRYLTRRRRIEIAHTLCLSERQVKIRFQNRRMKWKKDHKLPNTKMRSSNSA

HOXA4 [11] = molecular target: HOXA4 (Homo sapiens, UniProt Q00056 201-287)
Sequence of HOXA4 (Homo sapiens, UniProt Q00056 201-287) (Q00056 201-287): as the sequence (Q00056 201-287 W262R) above, with R62W counted along it

VAX1 [12] = molecular target: VAX1 (Homo sapiens, UniProt Q5SQQ9 86-172)
Sequence of VAX1 (Homo sapiens, UniProt Q5SQQ9 86-172) (Q5SQQ9 86-172): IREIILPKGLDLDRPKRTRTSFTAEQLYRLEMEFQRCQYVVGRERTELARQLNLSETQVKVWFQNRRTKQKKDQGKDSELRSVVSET

VAX1 [13] = molecular target: VAX1 (Homo sapiens, UniProt Q5SQQ9 86-172, T142I)
Sequence of VAX1 (Homo sapiens, UniProt Q5SQQ9 86-172, T142I) (Q5SQQ9 86-172 T142I): as the sequence (Q5SQQ9 86-172) above, with T57I counted along it

VAX1 [14] = molecular target: VAX1 (Homo sapiens, UniProt Q5SQQ9 86-172, K157R)
Sequence of VAX1 (Homo sapiens, UniProt Q5SQQ9 86-172, K157R) (Q5SQQ9 86-172 K157R): as the sequence (Q5SQQ9 86-172) above, with K72R counted along it

HOXC10 [15] = molecular target: HOXC10 (Homo sapiens, UniProt Q9NYD6 254-340)
Sequence of HOXC10 (Homo sapiens, UniProt Q9NYD6 254-340) (Q9NYD6 254-340): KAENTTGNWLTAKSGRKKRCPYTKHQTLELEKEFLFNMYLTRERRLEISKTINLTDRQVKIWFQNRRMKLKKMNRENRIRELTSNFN

HOXC10 [16] = molecular target: HOXC10 (Homo sapiens, UniProt Q9NYD6 254-340, K271E)
Sequence of HOXC10 (Homo sapiens, UniProt Q9NYD6 254-340, K271E) (Q9NYD6 254-340 K271E): as the sequence (Q9NYD6 254-340) above, with K18E counted along it

HOXA4 [17] = molecular target: HOXA4 (Homo sapiens, UniProt Q00056 201-287, W262F)
Sequence of HOXA4 (Homo sapiens, UniProt Q00056 201-287, W262F) (Q00056 201-287 W262F): as the sequence (Q00056 201-287 W262R) above, with R62F counted along it

HOXA2 [18] = molecular target: HOXA2 (Homo sapiens, UniProt O43364 129-215, R185T)
Sequence of HOXA2 (Homo sapiens, UniProt O43364 129-215, R185T) (O43364 129-215 R185T): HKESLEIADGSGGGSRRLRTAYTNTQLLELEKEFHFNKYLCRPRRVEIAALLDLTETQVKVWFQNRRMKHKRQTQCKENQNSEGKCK

HOXA2 [19] = molecular target: HOXA2 (Homo sapiens, UniProt O43364 129-215, R185K)
Sequence of HOXA2 (Homo sapiens, UniProt O43364 129-215, R185K) (O43364 129-215 R185K): as the sequence (O43364 129-215 R185T) above, with T57K counted along it

HOXA2 [20] = molecular target: HOXA2 (Homo sapiens, UniProt O43364 129-215, Y150S)
Sequence of HOXA2 (Homo sapiens, UniProt O43364 129-215, Y150S) (O43364 129-215 Y150S): as the sequence (O43364 129-215 R185T) above, with Y22S, T57R counted along it

HOXA2 [21] = molecular target: HOXA2 (Homo sapiens, UniProt O43364 129-215)
Sequence of HOXA2 (Homo sapiens, UniProt O43364 129-215) (O43364 129-215): as the sequence (O43364 129-215 R185T) above, with T57R counted along it

MSX2 [22] = molecular target: MSX2 (Homo sapiens, UniProt P35548 130-214, R199I)
Sequence of MSX2 (Homo sapiens, UniProt P35548 130-214, R199I) (P35548 130-214 R199I): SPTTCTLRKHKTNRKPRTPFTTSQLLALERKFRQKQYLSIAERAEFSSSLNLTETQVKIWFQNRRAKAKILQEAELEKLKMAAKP

MSX2 [23] = molecular target: MSX2 (Homo sapiens, UniProt P35548 130-214)
Sequence of MSX2 (Homo sapiens, UniProt P35548 130-214) (P35548 130-214): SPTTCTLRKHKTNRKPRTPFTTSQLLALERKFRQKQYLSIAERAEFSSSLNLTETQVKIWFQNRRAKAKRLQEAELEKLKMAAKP

MSX2 [24] = molecular target: MSX2 (Homo sapiens, UniProt P35548 130-214, F161Y)
Sequence of MSX2 (Homo sapiens, UniProt P35548 130-214, F161Y) (P35548 130-214 F161Y): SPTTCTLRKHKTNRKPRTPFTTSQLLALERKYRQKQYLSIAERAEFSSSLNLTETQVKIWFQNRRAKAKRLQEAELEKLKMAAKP

Sequence of HOXC9 (Homo sapiens, UniProt P31274 178-260) (P31274 178-260): as the sequence (P31274 178-260 R193K) above, with K16R counted along it
Sequence of PRRX1 (Homo sapiens, UniProt P54821 80-166, F113S) (P54821 80-166 F113S): as the sequence (P54821 80-166) above, with F34S counted along it
Sequence of HOXC9 (Homo sapiens, UniProt P31274 178-260, K195R) (P31274 178-260 K195R): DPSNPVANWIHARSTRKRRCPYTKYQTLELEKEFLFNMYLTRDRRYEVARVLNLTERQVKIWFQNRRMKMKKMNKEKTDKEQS
Sequence of ALX1 (Homo sapiens, UniProt Q15699 118-204, L144V) (Q15699 118-204 L144V): as the sequence (Q15699 118-204 L144R) above, with R27V counted along it

CAGACGGC
binding signal (HOXC9 [1]): 9.46 upbm affinity estimate (log intensity, higher = more binding, comparable within an allelic series)
binding signal (PRRX1 [2]): 9.13 upbm affinity estimate (log intensity, higher = more binding, comparable within an allelic series)
binding signal (HOXC9 [3]): 9.65 upbm affinity estimate (log intensity, higher = more binding, comparable within an allelic series)
binding signal (ALX1 [4]): 6.56 upbm affinity estimate (log intensity, higher = more binding, comparable within an allelic series)
binding signal (HOXC9 [5]): 9.48 upbm affinity estimate (log intensity, higher = more binding, comparable within an allelic series)
binding signal (ALX1 [6]): 6.52 upbm affinity estimate (log intensity, higher = more binding, comparable within an allelic series)
binding signal (HOXC9 [7]): 9.64 upbm affinity estimate (log intensity, higher = more binding, comparable within an allelic series)
binding signal (ALX1 [8]): 6.59 upbm affinity estimate (log intensity, higher = more binding, comparable within an allelic series)
binding signal (PRRX1 [9]): 9.37 upbm affinity estimate (log intensity, higher = more binding, comparable within an allelic series)

AATCACTG
binding signal (HOXA4 [10]): 10.3 upbm affinity estimate (log intensity, higher = more binding, comparable within an allelic series)
binding signal (HOXA4 [11]): 11.3 upbm affinity estimate (log intensity, higher = more binding, comparable within an allelic series)
binding signal (VAX1 [12]): 9.43 upbm affinity estimate (log intensity, higher = more binding, comparable within an allelic series)
binding signal (VAX1 [13]): 9.21 upbm affinity estimate (log intensity, higher = more binding, comparable within an allelic series)
binding signal (VAX1 [14]): 9.33 upbm affinity estimate (log intensity, higher = more binding, comparable within an allelic series)

GACCTCGC
binding signal (HOXC9 [1]): 9.59 upbm affinity estimate (log intensity, higher = more binding, comparable within an allelic series)
binding signal (HOXC10 [15]): 10 upbm affinity estimate (log intensity, higher = more binding, comparable within an allelic series)
binding signal (HOXC9 [3]): 9.54 upbm affinity estimate (log intensity, higher = more binding, comparable within an allelic series)
binding signal (HOXC9 [5]): 9.57 upbm affinity estimate (log intensity, higher = more binding, comparable within an allelic series)
binding signal (HOXC10 [16]): 9.99 upbm affinity estimate (log intensity, higher = more binding, comparable within an allelic series)
binding signal (HOXC9 [7]): 9.76 upbm affinity estimate (log intensity, higher = more binding, comparable within an allelic series)

ATATTGAG
binding signal (HOXA4 [10]): 10.3 upbm affinity estimate (log intensity, higher = more binding, comparable within an allelic series)
binding signal (HOXA4 [11]): 10.9 upbm affinity estimate (log intensity, higher = more binding, comparable within an allelic series)

AATCGATG
binding signal (HOXA4 [10]): 10.4 upbm affinity estimate (log intensity, higher = more binding, comparable within an allelic series)
binding signal (HOXA4 [11]): 11.7 upbm affinity estimate (log intensity, higher = more binding, comparable within an allelic series)

CCCCTCAC
binding signal (HOXC9 [1]): 9.6 upbm affinity estimate (log intensity, higher = more binding, comparable within an allelic series)
binding signal (PRRX1 [2]): 9.49 upbm affinity estimate (log intensity, higher = more binding, comparable within an allelic series)
binding signal (HOXC9 [3]): 9.72 upbm affinity estimate (log intensity, higher = more binding, comparable within an allelic series)
binding signal (HOXC9 [5]): 9.5 upbm affinity estimate (log intensity, higher = more binding, comparable within an allelic series)
binding signal (HOXC9 [7]): 9.75 upbm affinity estimate (log intensity, higher = more binding, comparable within an allelic series)
binding signal (PRRX1 [9]): 9.53 upbm affinity estimate (log intensity, higher = more binding, comparable within an allelic series)

AAGATTAC
binding signal (HOXA4 [10]): 10.2 upbm affinity estimate (log intensity, higher = more binding, comparable within an allelic series)
binding signal (HOXA4 [11]): 11.1 upbm affinity estimate (log intensity, higher = more binding, comparable within an allelic series)
binding signal (HOXA4 [17]): 10.4 upbm affinity estimate (log intensity, higher = more binding, comparable within an allelic series)

CCAGTCGG
binding signal (HOXC9 [1]): 9.76 upbm affinity estimate (log intensity, higher = more binding, comparable within an allelic series)
binding signal (HOXC10 [15]): 10.1 upbm affinity estimate (log intensity, higher = more binding, comparable within an allelic series)
binding signal (HOXA2 [18]): 7.11 upbm affinity estimate (log intensity, higher = more binding, comparable within an allelic series)
binding signal (HOXC9 [3]): 9.93 upbm affinity estimate (log intensity, higher = more binding, comparable within an allelic series)
binding signal (HOXC9 [5]): 9.79 upbm affinity estimate (log intensity, higher = more binding, comparable within an allelic series)
binding signal (HOXA2 [19]): 10.4 upbm affinity estimate (log intensity, higher = more binding, comparable within an allelic series)
binding signal (HOXC10 [16]): 10 upbm affinity estimate (log intensity, higher = more binding, comparable within an allelic series)
binding signal (HOXC9 [7]): 9.69 upbm affinity estimate (log intensity, higher = more binding, comparable within an allelic series)
binding signal (HOXA2 [20]): 10.4 upbm affinity estimate (log intensity, higher = more binding, comparable within an allelic series)
binding signal (HOXA2 [21]): 7.25 upbm affinity estimate (log intensity, higher = more binding, comparable within an allelic series)

GATTTATA
binding signal (HOXA4 [10]): 10.4 upbm affinity estimate (log intensity, higher = more binding, comparable within an allelic series)
binding signal (HOXA4 [11]): 11.4 upbm affinity estimate (log intensity, higher = more binding, comparable within an allelic series)

GGCGCGCC
binding signal (HOXC9 [1]): 9.93 upbm affinity estimate (log intensity, higher = more binding, comparable within an allelic series)
binding signal (PRRX1 [2]): 9.33 upbm affinity estimate (log intensity, higher = more binding, comparable within an allelic series)
binding signal (HOXC9 [3]): 10.1 upbm affinity estimate (log intensity, higher = more binding, comparable within an allelic series)
binding signal (MSX2 [22]): 9.71 upbm affinity estimate (log intensity, higher = more binding, comparable within an allelic series)
binding signal (HOXC9 [5]): 9.89 upbm affinity estimate (log intensity, higher = more binding, comparable within an allelic series)
binding signal (MSX2 [23]): 10.1 upbm affinity estimate (log intensity, higher = more binding, comparable within an allelic series)
binding signal (HOXC9 [7]): 9.82 upbm affinity estimate (log intensity, higher = more binding, comparable within an allelic series)
binding signal (MSX2 [24]): 10 upbm affinity estimate (log intensity, higher = more binding, comparable within an allelic series)
binding signal (PRRX1 [9]): 9.73 upbm affinity estimate (log intensity, higher = more binding, comparable within an allelic series)
